FMDV inh: High Throughput Screening for Foot and Mouth Disease Virus Antivirals. FMDV antiviral cell-based qHTS. Potency, µM (titrated, usually from 57.9 µM), usual class: inhibitors. 410,000 compounds, 1.2% hits. AID 1159524, 2015; calls by dose curve; tested in HEK293T cells; also: read-out not given here; nearly all actives have a fitted effect of over 45% in size
HCV inhibitor: qHTS Assay for Inhibitors of Hepatitis C Virus (HCV); Potency, µM (doses to about 41.8 µM), hits mostly inhibitors; Huh7.5.1 HCVcc-Cre infection, luciferase reporter, 44 h; 340,000 compounds, 3.4% hits
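After 44 h co-culture of compound, cells and HCVcc-Cre (~0.5 moi), substrate is added for 15 min at room temperature and luciferase measured over 15 sec. Cells were seeded at 1,000/well and pre-cultured 4 h.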
RE007 growth inh: qHTS Assay for Inhibitors of the HIV-1 protein Vpr | S. pombe RE007 Vpr strain, BacTiter-Glo ATP luminescence, 24 h | Potency, µM (top dose mostly 92.2 µM), actives largely listed as inhibitors | 360,000 compounds, 0.21% hits; active = well fitted falling curve with a large enough effect; inconclusive = small, poorly fitted or top-dose-only effect; inactive = no such curve, though single readings can be large or run the other way; also: nearly all actives have a fitted effect of over 50% in size
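Fission yeast strain RE007, carrying one chromosomally integrated HIV-1 vpr copy, was seeded at OD 0.01 in PMG+AL medium with 23 nL pinned compound. After 24 h at 30 °C and 99% humidity, viability was read by BacTiter-Glo luminescence.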
LASV entry inh: qHTS for Inhibitors of binding or entry into cells for Lassa Virus; Lassa virus pseudotype entry inhibition, cell reporter; Potency, µM (top dose mostly 37.9 µM), most hits filed as inhibitors; 300,000 compounds, 1.2% hits; AID 540256, 2011; calls by dose curve; tested in HEK293 cells; also: nearly all actives have a fitted effect of over 50% in size
MARV entry inh: qHTS for inhibitors of binding or entry into cells for Marburg Virus | Potency, µM (series often up to 37.8 µM), usual class: inhibitors | 300,000 compounds, 1.8% hits | AID 540276, 2011 | Marburg virus pseudotyped entry inhibition, cell reporter; calls by dose curve; tested in HEK293 cells
Sm TGR inh: qHTS Assay for the Inhibitors of Schistosoma Mansoni Peroxiredoxins; Schistosoma mansoni thioredoxin glutathione reductase (TGR), Q962Y6; purified TGR, DTNB reduction, TNB absorbance 405 nm; Potency, µM (titrated, usually from 114 µM), usual class: inhibitors; 360,000 compounds, 3% hits; AID 485364, 2010; also: nearly all actives have a fitted effect of over 60% in size
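TGR 20 nM + NADPH 100 uM (dispensed conc.), cpd preinc 15 min RT; start with NADPH (500 uM addition) then DTNB (15 mM addition). Kinetic TNB absorbance, 405 nm filter. Four-parameter Hill fit across titration.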
Of the large screens only hits and unclear results are named; the others gave an inactive call; ! = not active in a repeat. Sampled rows, rich in hits. Any-hit rate of the full collection: about 7.2%. Unless noted, calls follow the shape of the dose curve; as a rule, active = well fitted curve in the direction sought with a large enough effect; inconclusive = small, poorly fitted or top-dose-only effect, or another doubt; inactive = no such curve, though single readings can be large; an effect the other way counts as inactive or inconclusive.

COc1cccc(N2CCN(C(=O)c3cc4c(=O)n(Cc5ccco5)ccc4nc3C)CC2)c1	LASV entry inh inconclusive, Sm TGR inh 10µM (no result: HCV inhibitor, RE007 growth inh, MARV entry inh)
COc1ccc(OCC(=O)c2c[nH]c3ccccc23)cc1	none (no result: LASV entry inh)
O=C(/C=C/c1ccc(N2CCCCC2)c([N+](=O)[O-])c1)c1ccc(S(=O)(=O)N2CCCC2)cc1	FMDV inh 20µM, MARV entry inh inconclusive
CCCCOC(=O)c1cccc(NC(=O)c2cc3ccccc3o2)c1	none (no result: HCV inhibitor, RE007 growth inh, MARV entry inh)
Cc1ccc(C)c(NC(=O)c2nc(Cl)ccc2Cl)c1	none (no result: LASV entry inh, MARV entry inh)
N#CC1(c2ccccc2)CCCN1C(=O)c1ccc(Br)o1 (centres undefined)	Sm TGR inh 39.8µM
O=C(N/N=C/C=C\c1ccco1)c1cccnc1	Sm TGR inh 25µM
O=C(c1cccs1)N1CCC(c2nc3c(nnn3Cc3ccccc3Cl)c(=O)[nH]2)CC1	LASV entry inh 7.9µM
Cc1cc2cc(CNC(=O)c3ccc(Br)o3)ccc2[nH]1	Sm TGR inh 40µM (no result: LASV entry inh, MARV entry inh)
COCCCNC(=S)Nc1ccc(C)cc1[N+](=O)[O-]	Sm TGR inh 45µM (no result: LASV entry inh, MARV entry inh)
Cc1cccc2sc(NC(=O)CN(C)S(=O)(=O)c3ccc(Br)s3)nc12	FMDV inh inconclusive, HCV inhibitor inconclusive, LASV entry inh inconclusive, MARV entry inh inconclusive
CCc1cccc2c(C(=S)N3CCCC3)c[nH]c12	none (no result: LASV entry inh, MARV entry inh)
CC1=C(C(=O)Nc2cc(C(=O)N3CCN(c4ccc(Cl)cc4)CC3)ccc2C)SCCO1	FMDV inh 22µM (no result: HCV inhibitor, LASV entry inh, MARV entry inh, Sm TGR inh)
O=C(NCC(=O)N(Cc1ccco1)C(C(=O)NC1CCCC1)c1cccnc1)c1cccs1 (centres undefined)	MARV entry inh inconclusive
CCCn1c(=N)n(CC(=O)c2ccc(Cl)cc2)c2ccccc21	HCV inhibitor 12.6µM, LASV entry inh inconclusive, MARV entry inh inconclusive, Sm TGR inh inconclusive
COc1ccc(NC(=O)c2[nH]c(C)c(C(C)=O)c2C)cc1S(=O)(=O)Nc1ccc(Br)cc1	HCV inhibitor 14µM, LASV entry inh inconclusive, MARV entry inh inconclusive
Cc1ccc(CNC(=O)c2ccc(Br)o2)cc1	none (no result: FMDV inh)
CC1CCc2nc(NC(=O)CSc3nc4ccccc4o3)sc2C1 (centres undefined)	FMDV inh inconclusive, HCV inhibitor 11µM, LASV entry inh inconclusive
O=C(CCC(=O)N(c1ccc(F)cc1)C(C(=O)NC1CCCC1)c1ccncc1)Nc1cccnc1 (centres undefined)	none
CN(C)CCCN(C(=O)c1sc2ccccc2c1Cl)c1nc2c(F)cccc2s1	none
O=C(Cn1c(=O)n(Cc2ccccc2)c(=O)c2sc3ccccc3c21)Nc1ccc(F)cc1	none (no result: HCV inhibitor, RE007 growth inh)
CCc1ccc(C(=O)CN2C(=O)NC3(CCCCCC3)C2=O)cc1	HCV inhibitor 11.2µM, MARV entry inh inconclusive
Cc1cc(C)c2c(-n3cccc3)c(C(=O)NCCCN3CCCCC3)sc2n1	MARV entry inh inconclusive (no result: HCV inhibitor, RE007 growth inh)
O=C(c1ccc(CS(=O)(=O)c2ccc(Br)cc2)o1)N1CCCCCC1	HCV inhibitor inconclusive, Sm TGR inh 35µM (no result: LASV entry inh)
CCOC(=O)c1ccc(NC(=O)Cn2c(=O)cc(C(F)(F)F)c3c(C)nn(C)c32)cc1	none (no result: HCV inhibitor, RE007 growth inh, MARV entry inh)
O=C(NC(=S)NC1CCN(Cc2ccccc2)CC1)c1ccc(F)cc1	FMDV inh inconclusive, HCV inhibitor inconclusive (no result: LASV entry inh, MARV entry inh)
CN(Cc1ccccc1)C(=C(Cl)Cl)C(=C1NCCN1)[N+](=O)[O-]	Sm TGR inh 35µM
O=c1[nH]c2cc3c(cc2cc1C(c1nnnn1Cc1ccccc1)N1CCCCCC1)OCCO3 (centres undefined)	LASV entry inh inconclusive, MARV entry inh inconclusive, Sm TGR inh inconclusive
CN([C@H]1CCS(=O)(=O)C1)S(=O)(=O)c1cccc2nsnc12	none (no result: FMDV inh, HCV inhibitor, RE007 growth inh, LASV entry inh, Sm TGR inh)
O=c1oc2ccccc2c(N2CCCC2)c1CN1CCCC1	Sm TGR inh 35.5µM (no result: FMDV inh)
COc1ccc(CCN(C)CCCOc2ccc(S(=O)(=O)c3[nH]c4ccccc4c3C(C)C)cc2)cc1OC	none (no result: HCV inhibitor, RE007 growth inh, LASV entry inh, MARV entry inh, Sm TGR inh)
O=[N+]([O-])c1cc(S(=O)(=O)c2ccc(N3CCCCC3)c([N+](=O)[O-])c2)ccc1N1CCCCC1	HCV inhibitor inconclusive, MARV entry inh inconclusive
COc1cc(C2C(C#N)=C(N)OC3=C2C(=O)CC(C)(C)C3)cc2c1OCO2 (centres undefined)	HCV inhibitor 10µM, LASV entry inh inconclusive (no result: Sm TGR inh)
CCC(C(=O)Nc1ccccc1OC)n1c(C(=O)OC)cc2sc(Cl)cc21 (centres undefined)	none (no result: HCV inhibitor, RE007 growth inh, LASV entry inh)
Cc1ccc(NC(=O)CN(C)S(=O)(=O)c2cnc[nH]2)cc1	none (no result: HCV inhibitor, RE007 growth inh)
C=CCOc1c(Br)cc(CNc2ccc(NC(=O)C(C)C)c(OC)c2)cc1OC	FMDV inh inconclusive, HCV inhibitor 10µM, LASV entry inh inconclusive, MARV entry inh inconclusive
COc1ccccc1C(=O)N[C@@H]1c2ccccc2C2(CCN(C(=O)c3ccnn3C)CC2)[C@H]1OC	none (no result: HCV inhibitor, RE007 growth inh, LASV entry inh, MARV entry inh, Sm TGR inh)
CCOC(=O)[C@]12Cc3cc(Cl)ccc3[C@H]1N(CC(=O)OC)C(=O)c1ccccc12	FMDV inh 10µM (no result: HCV inhibitor, LASV entry inh, MARV entry inh, Sm TGR inh)
COc1ccc(/C=C/C(=O)C2C(=O)C=C(C)OC2=O)cc1O (centres undefined)	none
O=C(CCN1CCOCC1)NC12CC3CC(CC(C3)C1)C2	none (no result: LASV entry inh, MARV entry inh)
O=C(c1ccc(CS(=O)c2ccccc2Cl)o1)N1CCN(C2CCCCC2)CC1 (centres undefined)	none (no result: HCV inhibitor, LASV entry inh, MARV entry inh, Sm TGR inh)
O=C(O)CN1C(=O)/C(=C\C(Br)=C\c2ccccc2)SC1=S	HCV inhibitor inconclusive, MARV entry inh inconclusive, Sm TGR inh 20µM
O=C1NCC(Nc2ccc(Cl)cc2)C(=O)N1 (centres undefined)	none (no result: Sm TGR inh)
Cc1cc(C)c2nc(N(Cc3cccnc3)C(=O)CCS(=O)(=O)c3ccccc3)sc2c1	none (no result: HCV inhibitor, RE007 growth inh, MARV entry inh)
CCCn1c(N)c(C(=O)CSc2nc3ncc(Cl)cc3[nH]2)c(=O)n(C)c1=O	FMDV inh inconclusive (no result: LASV entry inh, MARV entry inh)
Cc1ccc(O)c(NC(=O)CCS(=O)(=O)c2nc(-c3cccs3)cc(C(F)(F)F)n2)c1	FMDV inh inconclusive, LASV entry inh inconclusive, Sm TGR inh 18µM (no result: HCV inhibitor, RE007 growth inh)
Cc1cccc2cc(C(c3nnnn3Cc3ccc4c(c3)OCO4)N3CCCC3)c(=O)[nH]c12 (centres undefined)	Sm TGR inh 11µM
O=C(C1CCC(Cn2c(=S)[nH]c3ccccc3c2=O)CC1)N1CCOCC1 (centres undefined)	none
Cc1cc(N2CCN(c3ccc(F)cc3)CC2)n2cnnc2n1	none (no result: HCV inhibitor, RE007 growth inh)
